According to ChEMBL document CHEMBL1201862, “PubChem BioAssay data set” (2004):
Screen size: about 400,000 compounds; about 2,100 (0.53%) were called active. Not shown: some 14% with an inconclusive outcome. This is one part of a sample in which actives are shown more often than they occur. The rule behind the calls is not given here.

target: Ataxin-2 (Homo sapiens) (UniProt Q99700); assay: qHTS for Inhibitors of ATXN expression.; assay type: functional
Sequence (Q99700 whole entry): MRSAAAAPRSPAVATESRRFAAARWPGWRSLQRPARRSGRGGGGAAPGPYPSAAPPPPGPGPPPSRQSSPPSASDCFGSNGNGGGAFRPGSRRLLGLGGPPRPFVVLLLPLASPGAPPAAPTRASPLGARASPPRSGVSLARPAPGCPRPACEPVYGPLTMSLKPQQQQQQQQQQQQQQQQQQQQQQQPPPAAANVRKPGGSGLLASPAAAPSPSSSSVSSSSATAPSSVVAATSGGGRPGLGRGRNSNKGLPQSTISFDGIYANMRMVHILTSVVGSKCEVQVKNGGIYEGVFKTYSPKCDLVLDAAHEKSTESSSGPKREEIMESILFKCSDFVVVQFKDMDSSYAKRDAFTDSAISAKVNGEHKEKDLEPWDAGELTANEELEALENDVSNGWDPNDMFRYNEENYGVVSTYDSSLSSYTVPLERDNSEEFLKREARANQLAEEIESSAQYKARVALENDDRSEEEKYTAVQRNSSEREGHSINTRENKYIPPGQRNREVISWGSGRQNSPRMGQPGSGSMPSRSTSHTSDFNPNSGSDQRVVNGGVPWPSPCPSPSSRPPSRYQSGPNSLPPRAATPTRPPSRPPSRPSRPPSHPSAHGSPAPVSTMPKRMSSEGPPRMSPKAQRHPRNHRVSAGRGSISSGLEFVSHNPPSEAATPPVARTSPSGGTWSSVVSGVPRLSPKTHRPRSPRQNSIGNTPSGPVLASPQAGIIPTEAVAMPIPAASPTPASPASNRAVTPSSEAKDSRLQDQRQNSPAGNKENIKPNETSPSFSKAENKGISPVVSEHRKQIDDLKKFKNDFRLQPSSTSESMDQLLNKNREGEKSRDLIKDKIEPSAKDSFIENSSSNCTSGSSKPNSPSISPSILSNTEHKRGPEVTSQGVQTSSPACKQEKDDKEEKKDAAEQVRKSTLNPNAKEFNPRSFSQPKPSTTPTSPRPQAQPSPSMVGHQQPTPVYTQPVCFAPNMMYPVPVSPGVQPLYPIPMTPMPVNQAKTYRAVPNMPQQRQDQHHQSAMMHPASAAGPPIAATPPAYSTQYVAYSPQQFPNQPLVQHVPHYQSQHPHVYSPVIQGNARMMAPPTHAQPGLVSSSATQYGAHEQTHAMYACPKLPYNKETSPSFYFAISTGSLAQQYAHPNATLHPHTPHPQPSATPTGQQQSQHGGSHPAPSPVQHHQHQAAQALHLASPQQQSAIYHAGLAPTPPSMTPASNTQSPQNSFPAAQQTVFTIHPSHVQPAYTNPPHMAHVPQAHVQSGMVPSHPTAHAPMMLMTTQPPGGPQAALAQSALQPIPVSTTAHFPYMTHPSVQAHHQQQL

SMILES | Potency
COc1ccc(NCC(=O)n2c(C)c(C)c3ccccc32)cc1 | inactive
c1ccc(N2CC3COc4ccccc4C3=N2)cc1 (stereo not drawn) | inactive
Cc1nc(NC(=O)/C=C/c2ccccc2)sc1C(=O)Nc1ccc(Cl)cc1 | 39.8 µM (active)
CCOc1cc(C2c3c(-c4ccc(Br)cc4)n[nH]c3C(=O)N2c2ccc(Cl)cc2)ccc1O (stereo not drawn) | 28.2 µM (active)
C=CCSc1nc2ccccc2n2cnnc12 | 39.8 µM (active)
CC(C)OCCCNC(=O)NC(=O)c1ccc(Cl)cc1 | inactive
COc1ccccc1[C@@H]1C(c2cccc(Cl)c2)=NN(c2ccc(Br)cc2)[C@H]1C(=O)N1CCOC1=O | inactive
Cc1ccc(S(=O)(=O)N2CCN(C(S)=NCc3ccc4c(c3)OCO4)CC2)cc1 | inactive
CCOC(=O)/C(C#N)=C(C)/C=C1\Sc2ccccc2N1CC | inactive
COc1ccccc1NC(=O)c1sc2nc(C)cc(C)c2c1N | inactive
Fc1ccc(Br)cc1C1C=C(c2ccc(Br)cc2)Nc2nnnn21 (stereo not drawn) | inactive
COc1cc2ccc(=O)oc2c(O)c1OCC=C(C)C | inactive
COc1ccc(Nc2ncc(F)c(N3CCOCC3)n2)cc1 | inactive
CCOC(=O)c1cc2c(=O)n3ccccc3nc2n(CC2CCCO2)/c1=N\C(=O)c1ccccc1OCC (stereo not drawn) | inactive
Nc1ccc(C(=O)NCc2ccccc2)cc1 | inactive
CCCn1nc(NC(=O)C(C)(C)C)c2cc3cc(OC)ccc3nc21 | inactive
Cn1c2nc(=O)[nH]c(=O)c-2cc2ccccc21 | inactive
Cc1ccc2c(c1)C(c1ccccc1)N(C(=O)COc1ccc(Cl)cc1Cl)CC(=O)N2 (stereo not drawn) | 28.2 µM (active)
Cc1nn(CCCC(=O)NCc2ccc(F)cc2)c(=O)c2nccn12 | inactive
CC1(c2ccccc2)NC(=O)N(CC(=O)NCc2cccc(Cl)c2)C1=O (stereo not drawn) | inactive
O=C(CSc1nnc(O)n1CCc1ccccc1)NC1CCCC1 | inactive
CCOC(=O)C1=C(C)N=c2s/c(=C/c3ccc(OCC(=O)O)c(OC)c3)c(=O)n2C1c1ccc(Cl)cc1 (stereo not drawn) | inactive
CN(C)CC(CCC(CN(C)C)C(O)(c1ccccc1)c1ccccc1)C(O)(c1ccccc1)c1ccccc1 (stereo not drawn) | 28.2 µM (active)

SMILES | Potency
CCN(CC)CCNC(=O)c1cc2cc(Br)ccc2s1 | inactive
N#Cc1cc2c(=O)n3ccccc3nc2n(-c2ccc(Cl)cc2)c1=O | inactive
COc1cccc(/C=C2\SC(=S)N(CC(=O)N(C)C3CCS(=O)(=O)C3)C2=O)c1 (stereo not drawn) | 35.5 µM (active)
O=C1C(Br)=Cc2cccc3cccc1c23 | inactive
Cc1cc(C(=O)Nc2ccc(S(=O)(=O)N3CCOCC3)cc2)c(C)o1 | inactive
O=C(OCC(=O)N1CCN(c2ccc(F)cc2)CC1)c1cnc2ccccc2n1 | inactive
COCCN(CCOC)Cc1c(O)ccc2c1O/C(=C\c1ccco1)C2=O | inactive
COc1ccc(Nc2cnn(-c3nc4ccccc4s3)c(=O)c2Cl)cc1 | 25.1 µM (active)
Cc1cc(C)c(C#N)c(SCC(=O)Nc2nonc2N)n1 | inactive
CC(=O)Nc1ccc(C(=O)Nc2ccncc2)cc1 | inactive
Cc1cc(Oc2nc3c(C)cccn3c(=O)c2/C=C(\C#N)S(=O)(=O)c2ccccc2)ccc1Cl | 39.8 µM (active)
N#Cc1ccccc1CSc1nc2ccsc2c(=O)n1Cc1ccccn1 | inactive
CCOc1ccc(/C=C/C(=O)c2cc(Br)ccc(=O)c2O)cc1 | 22.4 µM (active)
CCOC(=O)c1c(NC(=O)c2ccc(S(=O)(=O)N(CC(C)C)CC(C)C)cc2)sc2c1CCN(CC)C2 | inactive
Cc1nn(Cc2ccccc2Cl)c(Cl)c1/C=C/C(=O)OCC(=O)NC1CCS(=O)(=O)C1 (stereo not drawn) | inactive
Cc1ccc(NC(=O)c2sc3nc(C)cc(C)c3c2N)cc1 | inactive
O=C(Nc1nccs1)c1ccc(-c2ccc([N+](=O)[O-])cc2)o1 | inactive
COc1ccc(C#Cc2c(C=O)n(C)c3ccccc23)cc1 | inactive
COc1ccc(CCNC(=O)C(=O)NCC2OCCN2S(=O)(=O)c2ccc(OC)c(OC)c2)cc1 (stereo not drawn) | inactive
CCOC(=O)c1cc2c(=O)n3ccccc3nc2n(CC2CCCO2)/c1=N\C(C)=O (stereo not drawn) | inactive
Nc1ccc2c(c1)Oc1ccccc1C=C2 | inactive
CN(Cc1cn(C)nc1-c1ccc(Oc2ccccc2)cc1)Cc1cnc2ccccn12 | 35.5 µM (active)
Cc1ccc(S(=O)(=O)c2c(C)nn(C(C)(C)C)c2OC(=O)C(C)C)cc1 | inactive

SMILES | Potency
Cn1c(C(=O)NCc2ccccn2)cc2c(=O)n3ccccc3nc21 | inactive
N=c1c(C(=O)NCC2CCCO2)cc2c(=O)n3ccccc3nc2n1C1CCCCC1 (stereo not drawn) | inactive
CC(=O)Nc1ccc(C2=NN(c3ccccc3)C(c3ccccc3)C2)cc1 (stereo not drawn) | inactive
NC(=O)c1cc(-c2ccccc2)nc2ccc(Br)cc12 | inactive
Cc1ccc(CCNC(=O)C[S+]([O-])Cc2nc(-c3cccs3)oc2C)cc1 (stereo not drawn) | inactive
CCCCNC(=O)NNc1nc(Cl)cc(C)c1C#N | inactive
COC(=O)C1=CN(C)C=C(C(=O)OC)C1c1ccccc1Cl | inactive
Cc1c(-c2ccccc2)c(=O)oc2c(CN3CCN(C)CC3)c(O)ccc12 | inactive
CCCCCCN1C[C@H](n2cc(C3CC3)nn2)[C@@H](O)C[C@@H]1c1ccc(C)cc1 | 35.5 µM (active)
CC1=C/C(=N\OS(=O)(=O)c2ccccc2)C=CC1=O | 31.6 µM (active)
CCC(=O)N(CC)C1=C(O)C(=O)c2ccccc2C1=O | inactive
N#CCCN(Cc1ccccc1)C(C(=O)NC1CCCCC1)c1cc2ccccc2o1 (stereo not drawn) | 39.8 µM (active)
Cc1cc(OC(C)C(=O)NC2CC(C)(C)NC(C)(C)C2)c2c(C)c(C)c(=O)oc2c1 (stereo not drawn) | inactive
Cc1ccc(Cn2ncn(-c3ccccc3)c2=O)cc1 | inactive
Cc1ccc(SCc2nn(C)c(Cl)c2C=O)cc1 | inactive
C=CCn1c(C)c(C(C)=O)cc(NC(=O)c2ccccc2)c1=O | inactive
C=CCNCCCCOc1cccc(Br)c1 | inactive
Cc1cccc(-n2c(SCC(N)=O)nc3c(oc4ccccc43)c2=O)c1 | 20 µM (active)
CCOC(=O)c1cc2c(=O)n3ccccc3nc2n(CC2CCCO2)/c1=N/C(=O)/C=C/c1ccccc1 (stereo not drawn) | inactive
CN(c1ccccc1)c1ccc(/C=C/[N+](=O)[O-])cc1 | 25.1 µM (active)
Cc1cc(=O)oc2c(CN3CC(C)OC(C)C3)c(O)c(Cl)cc12 (stereo not drawn) | inactive
Cc1ccc(Cn2c(C(=O)O)c(CNCCc3ccco3)c3ccc(C)cc32)cc1 | 39.8 µM (active)
